# ± gives the standard deviation of the averaged measurements. In all, about 33,000 sequences were measured (“E-score (rank enrichment, -0.5 to 0.5)”: median about -0.0043, highest 2% from about 0.24 on). Many of the other results were omitted from the sample, so the highest values are more common in it than they were.
# System: 2Sp-muMax20 (muMax20 with two 2,6-bis(methyl)pyridine Cys staples)
# Assay: PBM 8-mer E-score (E-score (rank enrichment, -0.5 to 0.5)); higher = stronger preferential binding
# Description: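 Protein binding microarray (universal PBM chip covering all 10-mers in fixed probe flanks) with chemically synthesized human Max(13-93) bHLH-LZ analogs (not full-length Max) bearing noncanonical residues (hArg, Tha, Aib, Nle at 65) and aromatic Cys staples. Read-out per 8-mer (and its reverse complement): E-score (rank-based enrichment, -0.5 to 0.5) and Z-score of median probe intensity.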
row,Sequence,PBM 8-mer E-score
1,AAACAATG,0.121 ± 0.021
2,GCACGCGC,0.331 ± 0.018
3,CCTTTAAC,-0.0714 ± 0.012
4,ACACGTGC,0.407 ± 0.024
5,ATGCTTTG,0.239 ± 0.036
6,GGGAGTTA,0.245 ± 0.029
7,CCGTGTTA,0.0643 ± 0.04
8,AAAAGCGC,0.236 ± 0.064
9,GGTAAGAC,-0.0928 ± 0.022
10,CCATTTCG,-0.131 ± 0.16
11,ACCCCACT,0.183 ± 0.027
12,CTCATGAG,0.319 ± 0.028
13,ATTTTTAG,-0.0464 ± 0.14
14,GGGGGAAA,-0.0158 ± 0.089
15,GTACTAAC,0.127 ± 0.038
16,CGTGGGTC,0.00478 ± 0.056
17,GCCACCCA,-0.126 ± 0.068
18,ATATGTTA,0.229 ± 0.027
19,CACACGTA,0.0876 ± 0.11
20,AAGCACTA,0.0985 ± 0.0016
21,CACGTGGC,0.357 ± 0.064
22,TCACCACA,0.209 ± 0.055

row,Sequence,PBM 8-mer E-score
1,ACGTAGAG,-0.0148 ± 0.051
2,GATGATTA,0.103 ± 0.0017
3,AAGGCCTG,-0.212 ± 0.061
4,AACATAAC,0.278 ± 0.052
5,GTACGTAA,0.101 ± 0.075
6,CCCATAAG,0.182 ± 0.018
7,GCCCGGGA,-0.254 ± 0.03
8,ACGCTTTC,-0.00481 ± 0.013
9,AGGCGAAA,-0.0363 ± 0.041
10,CCATTGTA,0.214 ± 0.022
11,CCTATTAA,0.154 ± 0.024
12,GCCATCAA,0.193 ± 0.0031
13,ACGATACA,0.0917 ± 0.079
14,CACATCTG,-0.0474 ± 0.049
15,ACTGATAT,0.0652 ± 0.073
16,CATTCAAA,0.256 ± 0.027
17,CTATATAC,0.204 ± 0.022
18,GGCCGTAC,0.0557 ± 0.032
19,CCAATCCA,0.00702 ± 0.16
20,CCATGTAG,0.148 ± 0.0044
21,AAACGGCT,-0.108 ± 0.055
22,GAATCCAA,0.132 ± 0.0084

row,Sequence,PBM 8-mer E-score
1,CTGAACAA,-0.00871 ± 0.029
2,ATTACATA,0.0685 ± 0.037
3,CGTGACCA,0.1 ± 0.098
4,GCCTCCCA,-0.214 ± 0.05
5,GAATGCTA,-0.14 ± 0.023
6,CATTATAC,0.218 ± 0.0061
7,CTAAATAC,0.249 ± 0.037
8,AATATTAG,0.243 ± 0.026
9,CCTTATTA,0.28 ± 0.003
10,ACCTTTGG,-0.277 ± 0.058
11,ATTATATA,0.199 ± 0.014
12,CGCCCTAC,-0.00866 ± 0.015
13,CCAGTATC,-0.0909 ± 0.022
14,AAGGCCTT,0.293 ± 0.052
15,ATAAAAGG,0.0278 ± 0.023
16,ACCCACCC,0.424 ± 0.043
17,GAGCATGC,0.233 ± 0.065
18,CTACCATC,-0.168 ± 0.094
19,TATTTAAA,0.155 ± 0.05
20,CAGTGGAG,0.0231 ± 0.066
21,AGCTTATA,0.249 ± 0.15
22,AAAATGCA,0.145 ± 0.012

row,Sequence,PBM 8-mer E-score
1,CATGAGCA,-0.0267 ± 0.017
2,CCTTTTCA,0.29 ± 0.03
3,CGTGCACA,0.102 ± 0.071
4,CTTTAATA,0.207 ± 0.016
5,CTGTTTAC,0.0257 ± 0.014
6,ATATACGG,0.0505 ± 0.015
7,ACGTGTCG,0.18 ± 0.033
8,CTACAGTA,0.136 ± 0.017
9,CAGAGATC,-0.137 ± 0.014
10,GTCTCTCA,-0.0452 ± 0.0099
11,AAAATAGC,-0.0165 ± 0.011
12,AATTGGGC,0.183 ± 0.034
13,GCACTCAA,-0.0947 ± 0.092
14,GTTAATCA,0.198 ± 0.048
15,GCCCCATA,0.29 ± 0.019
16,AAGGGGCT,0.271 ± 0.019
17,ACAATTAT,0.139 ± 0.091
18,AAAGCTGG,0.0243 ± 0.073
19,CCGGCAGA,-0.154 ± 0.1
20,GACCCTTA,-0.0689 ± 0.0029
21,AATTCCCA,0.23782 ± 0.00023
22,TAATATAA,0.242 ± 0.035

row,Sequence,PBM 8-mer E-score
1,CCCATTCC,-0.0919 ± 0.059
2,TGTATGAA,0.0767 ± 0.054
3,AACAATTC,0.166 ± 0.067
4,CCACATGA,0.241 ± 0.053
5,ATAACACG,0.269 ± 0.011
6,CACATATC,0.223 ± 0.019
7,AGATTATG,-0.00069 ± 0.061
8,CATTTTAA,0.167 ± 0.029
9,AATCTCAC,-0.00554 ± 0.028
10,AGGAATAA,0.0163 ± 0.077
11,GGCGCACC,-0.281 ± 0.032
12,CGGGTCCC,-0.36 ± 0.051
13,CGGTGTGC,-0.209 ± 0.041
14,ATAATACG,0.177 ± 0.032
15,CTCCCCAA,0.309 ± 0.0081
16,ATGACAAC,0.0122 ± 0.037
17,CCACGTAC,0.0687 ± 0.048
18,AGATCTTG,0.152 ± 0.051
19,ATCACTTG,0.101 ± 0.072
20,ATATTTAC,0.159 ± 0.032
21,ATAATCTG,0.123 ± 0.1
22,AGCACATC,0.0563 ± 0.062

# From the supplement of paper PMC12636033
